Measured values published in the supplement of paper PMC11732987, “Enantioselective OTUD7B fragment discovery through chemoproteomics screening and high-throughput optimisation” (Communications Chemistry, 2025).

Legend:
Experiment in all cases: log2 ratio of Biotin-Ahx-Ub-VS probe labelling (fragment/DMSO); higher = less target engagement (more negative = stronger competition), active = hit call of the paper (q ≤ 0.05, log2 ratio ≤ -1)
Settings in all cases: compound concentration: 200 uM; treatment time: 3 h
USP19 = target: T1, USP19 (UniProt O94966)
T1 sequence (whole entry): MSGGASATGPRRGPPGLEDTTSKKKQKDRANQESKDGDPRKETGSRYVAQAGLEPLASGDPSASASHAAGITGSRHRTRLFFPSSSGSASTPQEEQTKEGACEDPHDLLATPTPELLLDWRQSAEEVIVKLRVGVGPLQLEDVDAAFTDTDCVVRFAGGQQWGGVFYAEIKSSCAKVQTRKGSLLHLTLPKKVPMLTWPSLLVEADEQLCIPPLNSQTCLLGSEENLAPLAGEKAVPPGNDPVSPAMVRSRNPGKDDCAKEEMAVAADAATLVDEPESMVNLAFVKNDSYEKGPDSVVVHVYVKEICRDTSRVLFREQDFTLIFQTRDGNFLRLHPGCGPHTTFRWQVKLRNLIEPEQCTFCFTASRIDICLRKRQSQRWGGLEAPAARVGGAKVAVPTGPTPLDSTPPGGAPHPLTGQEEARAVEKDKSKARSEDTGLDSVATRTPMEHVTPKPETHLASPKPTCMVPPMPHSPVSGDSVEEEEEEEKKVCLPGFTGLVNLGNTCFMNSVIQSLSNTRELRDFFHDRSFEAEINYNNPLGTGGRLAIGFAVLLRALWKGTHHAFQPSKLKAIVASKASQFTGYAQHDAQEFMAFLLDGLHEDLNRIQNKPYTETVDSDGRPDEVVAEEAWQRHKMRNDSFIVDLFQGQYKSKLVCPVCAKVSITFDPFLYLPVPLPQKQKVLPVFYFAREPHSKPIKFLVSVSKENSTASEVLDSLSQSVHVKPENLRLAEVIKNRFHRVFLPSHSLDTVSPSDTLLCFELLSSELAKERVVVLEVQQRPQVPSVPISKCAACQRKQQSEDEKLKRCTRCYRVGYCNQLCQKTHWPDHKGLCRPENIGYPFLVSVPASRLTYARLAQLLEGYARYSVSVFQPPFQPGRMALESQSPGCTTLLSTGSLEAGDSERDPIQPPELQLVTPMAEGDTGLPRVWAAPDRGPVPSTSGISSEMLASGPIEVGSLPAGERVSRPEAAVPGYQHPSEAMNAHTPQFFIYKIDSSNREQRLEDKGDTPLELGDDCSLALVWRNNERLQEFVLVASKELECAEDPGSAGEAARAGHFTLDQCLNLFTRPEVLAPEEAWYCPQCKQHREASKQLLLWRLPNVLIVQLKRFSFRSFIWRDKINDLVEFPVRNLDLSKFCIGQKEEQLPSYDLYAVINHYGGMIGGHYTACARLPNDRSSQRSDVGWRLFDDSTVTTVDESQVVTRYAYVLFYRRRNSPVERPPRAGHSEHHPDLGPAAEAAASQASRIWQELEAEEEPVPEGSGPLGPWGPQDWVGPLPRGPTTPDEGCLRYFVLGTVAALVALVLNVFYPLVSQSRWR
In short: (§1)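 Triplicate samples of HEK293T lysate, 495 µg each, received fragment at 200 µM or vehicle for 3 h, followed by Biotin-Ahx-Ub-VS (0.5 µM final) for 1 h. After NeutrAvidin enrichment of labelled DUBs and LysC/trypsin digestion, peptides were run by diaPASEF LC-MS/MS. The values are average log2 fragment/vehicle ratios from global-median-normalised Spectronaut label-free quantities, tested by unpaired t-test on proteins having ≥2 unique peptides.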

USP24 = USP24 (UniProt Q9UPU5)
Chain of USP24 (Q9UPU5 whole entry): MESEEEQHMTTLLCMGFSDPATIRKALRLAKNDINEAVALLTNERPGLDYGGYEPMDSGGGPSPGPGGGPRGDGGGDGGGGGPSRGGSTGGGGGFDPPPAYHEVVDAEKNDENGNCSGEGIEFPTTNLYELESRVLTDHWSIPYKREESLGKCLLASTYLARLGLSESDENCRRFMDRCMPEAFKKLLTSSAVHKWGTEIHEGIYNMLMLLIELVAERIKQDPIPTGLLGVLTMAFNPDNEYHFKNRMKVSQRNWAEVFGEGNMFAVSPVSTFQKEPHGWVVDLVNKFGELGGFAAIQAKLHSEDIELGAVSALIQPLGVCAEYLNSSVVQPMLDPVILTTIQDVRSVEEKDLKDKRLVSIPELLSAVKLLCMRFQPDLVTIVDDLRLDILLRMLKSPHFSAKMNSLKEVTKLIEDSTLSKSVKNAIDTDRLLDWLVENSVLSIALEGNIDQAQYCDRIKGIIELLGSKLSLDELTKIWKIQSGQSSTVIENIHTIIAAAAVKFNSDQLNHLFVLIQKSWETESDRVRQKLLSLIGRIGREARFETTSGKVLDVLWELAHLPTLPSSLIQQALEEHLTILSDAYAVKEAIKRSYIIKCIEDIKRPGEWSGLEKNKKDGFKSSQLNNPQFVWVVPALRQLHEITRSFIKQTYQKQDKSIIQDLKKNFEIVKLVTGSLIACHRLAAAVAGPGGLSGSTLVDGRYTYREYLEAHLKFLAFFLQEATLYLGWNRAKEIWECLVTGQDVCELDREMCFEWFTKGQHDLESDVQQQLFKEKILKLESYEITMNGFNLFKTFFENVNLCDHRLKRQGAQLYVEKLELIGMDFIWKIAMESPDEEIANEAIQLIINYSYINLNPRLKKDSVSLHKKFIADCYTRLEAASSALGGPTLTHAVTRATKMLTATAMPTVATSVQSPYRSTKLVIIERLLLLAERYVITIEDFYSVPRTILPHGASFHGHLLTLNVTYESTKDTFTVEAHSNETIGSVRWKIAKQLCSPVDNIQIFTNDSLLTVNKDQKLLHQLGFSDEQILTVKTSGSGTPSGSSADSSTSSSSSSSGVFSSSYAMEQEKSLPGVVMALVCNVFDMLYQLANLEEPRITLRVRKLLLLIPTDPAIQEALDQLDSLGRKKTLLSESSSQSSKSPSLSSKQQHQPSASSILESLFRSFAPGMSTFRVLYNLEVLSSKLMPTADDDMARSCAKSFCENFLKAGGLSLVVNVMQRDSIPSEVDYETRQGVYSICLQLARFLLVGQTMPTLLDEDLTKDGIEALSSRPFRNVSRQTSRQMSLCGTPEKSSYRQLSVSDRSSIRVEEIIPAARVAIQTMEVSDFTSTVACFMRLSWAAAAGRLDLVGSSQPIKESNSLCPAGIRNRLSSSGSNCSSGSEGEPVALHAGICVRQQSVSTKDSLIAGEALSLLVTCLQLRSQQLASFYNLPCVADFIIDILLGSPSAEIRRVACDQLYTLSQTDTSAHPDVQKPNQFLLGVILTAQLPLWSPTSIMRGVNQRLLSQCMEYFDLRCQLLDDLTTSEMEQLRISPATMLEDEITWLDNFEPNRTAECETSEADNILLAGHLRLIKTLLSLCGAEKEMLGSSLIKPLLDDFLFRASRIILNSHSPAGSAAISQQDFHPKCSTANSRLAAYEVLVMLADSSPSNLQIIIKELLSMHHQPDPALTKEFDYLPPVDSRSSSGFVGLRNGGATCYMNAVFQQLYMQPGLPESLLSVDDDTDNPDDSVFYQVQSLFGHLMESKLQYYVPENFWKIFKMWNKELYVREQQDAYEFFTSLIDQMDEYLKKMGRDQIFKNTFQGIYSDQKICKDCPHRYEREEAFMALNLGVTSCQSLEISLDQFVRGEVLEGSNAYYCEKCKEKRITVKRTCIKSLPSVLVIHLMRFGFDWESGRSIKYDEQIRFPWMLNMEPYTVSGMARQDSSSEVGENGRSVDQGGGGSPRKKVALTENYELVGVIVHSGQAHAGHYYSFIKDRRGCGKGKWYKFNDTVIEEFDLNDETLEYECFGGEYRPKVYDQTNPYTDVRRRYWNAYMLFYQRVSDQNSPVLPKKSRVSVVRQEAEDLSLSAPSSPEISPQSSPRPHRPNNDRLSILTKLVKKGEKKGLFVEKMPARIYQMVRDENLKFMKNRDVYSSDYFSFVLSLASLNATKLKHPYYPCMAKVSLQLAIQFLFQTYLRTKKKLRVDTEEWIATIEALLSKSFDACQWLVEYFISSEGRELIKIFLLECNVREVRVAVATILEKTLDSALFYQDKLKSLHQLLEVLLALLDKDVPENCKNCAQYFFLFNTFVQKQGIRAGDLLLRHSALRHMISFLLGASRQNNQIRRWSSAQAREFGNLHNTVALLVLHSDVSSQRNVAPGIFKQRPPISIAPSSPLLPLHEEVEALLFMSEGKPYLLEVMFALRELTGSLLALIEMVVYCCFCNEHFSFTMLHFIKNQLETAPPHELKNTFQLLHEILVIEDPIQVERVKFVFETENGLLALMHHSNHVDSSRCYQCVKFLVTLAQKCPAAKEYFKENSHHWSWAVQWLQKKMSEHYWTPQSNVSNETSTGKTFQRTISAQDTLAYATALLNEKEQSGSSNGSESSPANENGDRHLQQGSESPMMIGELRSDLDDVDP
In short: as §1

USP25 = target: T2, USP25 (UniProt Q9UHP3)
T2 sequence (whole entry): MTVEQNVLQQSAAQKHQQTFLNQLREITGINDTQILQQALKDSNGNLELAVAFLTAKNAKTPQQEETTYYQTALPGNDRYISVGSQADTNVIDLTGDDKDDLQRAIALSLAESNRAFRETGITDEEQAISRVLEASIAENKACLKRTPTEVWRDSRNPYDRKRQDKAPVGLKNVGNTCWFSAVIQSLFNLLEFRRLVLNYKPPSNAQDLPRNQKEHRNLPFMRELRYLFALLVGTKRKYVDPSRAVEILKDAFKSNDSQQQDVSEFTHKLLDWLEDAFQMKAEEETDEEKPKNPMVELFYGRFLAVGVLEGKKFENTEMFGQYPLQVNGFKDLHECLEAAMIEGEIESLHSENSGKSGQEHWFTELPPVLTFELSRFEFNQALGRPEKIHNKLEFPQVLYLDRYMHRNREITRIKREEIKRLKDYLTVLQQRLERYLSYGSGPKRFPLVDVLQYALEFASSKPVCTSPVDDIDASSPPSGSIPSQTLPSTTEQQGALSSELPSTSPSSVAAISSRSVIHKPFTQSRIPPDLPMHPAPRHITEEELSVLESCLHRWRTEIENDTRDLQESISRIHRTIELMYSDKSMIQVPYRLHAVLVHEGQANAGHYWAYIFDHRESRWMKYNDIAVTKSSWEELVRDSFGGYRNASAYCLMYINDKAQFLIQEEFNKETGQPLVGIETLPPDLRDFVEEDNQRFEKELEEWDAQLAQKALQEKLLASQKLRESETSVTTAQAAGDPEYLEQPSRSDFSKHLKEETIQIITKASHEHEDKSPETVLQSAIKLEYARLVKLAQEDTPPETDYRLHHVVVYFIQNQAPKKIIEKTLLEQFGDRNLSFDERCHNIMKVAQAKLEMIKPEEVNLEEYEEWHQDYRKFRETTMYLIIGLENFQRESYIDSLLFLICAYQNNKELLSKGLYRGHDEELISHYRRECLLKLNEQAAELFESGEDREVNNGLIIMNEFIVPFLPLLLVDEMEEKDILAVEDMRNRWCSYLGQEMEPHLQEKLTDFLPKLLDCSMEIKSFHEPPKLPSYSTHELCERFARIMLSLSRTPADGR
In short: as §1

USP28 = target: T3, USP28 (UniProt Q96RU2)
T3 sequence (whole entry): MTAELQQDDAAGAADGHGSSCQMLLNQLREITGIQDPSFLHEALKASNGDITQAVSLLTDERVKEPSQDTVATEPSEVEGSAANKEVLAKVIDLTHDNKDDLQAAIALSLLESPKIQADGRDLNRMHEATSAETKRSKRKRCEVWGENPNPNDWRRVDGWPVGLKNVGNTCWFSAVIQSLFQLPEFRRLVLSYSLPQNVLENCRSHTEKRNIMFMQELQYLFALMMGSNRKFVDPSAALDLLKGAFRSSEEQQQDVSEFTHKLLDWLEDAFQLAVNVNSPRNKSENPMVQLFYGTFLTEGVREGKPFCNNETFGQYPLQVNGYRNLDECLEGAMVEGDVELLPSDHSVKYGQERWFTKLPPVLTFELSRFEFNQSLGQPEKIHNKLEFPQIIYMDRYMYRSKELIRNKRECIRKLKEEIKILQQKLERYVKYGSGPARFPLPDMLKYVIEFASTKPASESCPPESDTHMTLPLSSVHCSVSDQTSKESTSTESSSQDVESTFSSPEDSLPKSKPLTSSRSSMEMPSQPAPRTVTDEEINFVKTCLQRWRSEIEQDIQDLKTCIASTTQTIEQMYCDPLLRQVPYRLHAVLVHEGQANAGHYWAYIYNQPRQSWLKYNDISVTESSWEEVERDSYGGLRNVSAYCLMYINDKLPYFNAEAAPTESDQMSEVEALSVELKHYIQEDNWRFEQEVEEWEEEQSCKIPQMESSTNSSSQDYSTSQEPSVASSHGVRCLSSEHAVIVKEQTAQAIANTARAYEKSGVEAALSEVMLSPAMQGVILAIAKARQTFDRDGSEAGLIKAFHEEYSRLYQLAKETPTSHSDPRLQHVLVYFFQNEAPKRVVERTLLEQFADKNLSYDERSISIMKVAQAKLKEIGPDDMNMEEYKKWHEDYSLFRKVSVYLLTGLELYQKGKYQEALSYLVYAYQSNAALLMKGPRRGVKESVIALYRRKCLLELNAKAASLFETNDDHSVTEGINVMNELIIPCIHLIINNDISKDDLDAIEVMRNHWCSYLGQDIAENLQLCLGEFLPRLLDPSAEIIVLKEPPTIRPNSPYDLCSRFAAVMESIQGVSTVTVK
In short: as §1

Measured: log2 ratio of Biotin-Ahx-Ub-VS probe labelling

Cl.O=C(CCl)N1CCC(Cc2nccs2)C1 (centres undefined)
inactive: USP19 -0.32 | USP24 -0.414 | USP25 -0.365 | USP28 -0.389
